# Screens as filed in PubChem BioAssay.
# CCT chaperon mod: High-Throughput Screening for Modulators of Cytosolic Chaperonin Activity | purified chaperonin ATPase assay, HTRF ADP detection, 30 min | AID 651819, 2012 | 360,000 compounds, 0.3% hits | activity change, % (test concentration not listed), hits read low; in the data active = activity change below about -30%; note: % is set by controls: 0 for no effect and ±100 for the full control effect
#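 We incubate TRiC, 40 or 20 nM final, with library compounds at 76 uM and 10 uM ATP for 30 min at 37 °C. ADP formed is detected with Transcreener HTRF reagents after 30 min at room temperature.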
# A549 viability: Nrf2 qHTS screen for inhibitors: counterscreen for cytotoxicity; A549 ARE-Fluc cells, CellTiter-Fluor viability, 18-24 h; Potency, µM (top dose mostly 46 µM), for inactives: at the top dose activity change, negative = cytotoxicity, actives largely listed as inhibitors; 390,000 compounds, 0.16% hits; AID 504648, 2011; note: potency is the fitted concentration of half-maximal effect; % is set by controls: 0 for no effect and ±100 for the full control effect
#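 A549 ARE_Fluc cells in 5% FBS OPTI-MEM were exposed to compounds in concentration-response for 18-24 h at 37 deg C. Viability was read by CellTiter-Fluor fluorescence (Ex 405/Em 525) after 30 min, before the luciferase read.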
# TCR act: Activators of T cell receptors: qHTS campaign. primary human leukocytes, anti-CD3, IL-2 HTRF, 48 h. Potency, µM (doses to about 9.22 µM), inactives show at the highest dose activation of IL-2 secretion, usual class: activators. 330,000 tested, under 10 active. AID 504894, 2011; note: % of control where 0% means no effect
#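 Activity was scored as IL-2 release from primary human leukocytes given only a TCR signal (a-CD3 beads) plus compound for 48 hr. Detection used a two-antibody HTRF format read at 665nm.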
# Nrf2 block: Nrf2 qHTS screen for inhibitors. AID 504444, 2011. A549 ARE-Fluc reporter, luciferase luminescence, 18-24 h. 360,000 compounds, 2.1% hits. Potency, µM (doses to about 46 µM), for inactives: at the top dose activity change, negative = inhibition, usual class: inhibitors; note: potency is the fitted concentration of half-maximal effect; % is set by controls: 0 for no effect and ±100 for the full control effect; nearly all actives have a fitted effect of over 60% in size
#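 Reporter: ARE-Fluc in A549. Exposure: 18-24 h, 37 °C, 5% CO2, 5% FBS OPTI-MEM. Readouts: fluorescent cytotoxicity (CellTiter-Fluor), then luminescent Nrf2 signal after BugLite.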
# Nrf2 activator: qHTS of Nrf2 Activators; AREc32 ARE-luciferase reporter (MCF7-derived line), luminescence, 24 h; Potency, µM (series often up to 46.1 µM), inactives show at the highest dose activation, actives largely listed as activators; 410,000 compounds, 0.31% hits; AID 624171, 2012; note: potency is the fitted concentration of half-maximal effect; % of control where 0% means no effect; nearly all actives have a fitted effect of over 65% in size
#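 Luminescent ARE reporter assay in AREc32_Fluc cells: overnight plating at 37 deg C, 24 hr compound incubation, Steady-Glo added, 30 min RT before reading.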
# A-T KAP1 phos: qHTS Assay for Identifying a Potential Treatment of Ataxia-Telangiectasia. Potency, µM (titrated, usually from 57.5 µM), for inactives: top-dose activation, most hits filed as activators. AID 485349, 2010. F2112 A-T fibroblasts, KAP-1 phosphorylation AlphaLISA; neocarzinostatin DNA damage 30 min before lysis. 320,000 compounds, 0.19% hits; note: potency is the fitted concentration of half-maximal effect; % of control where 0% means no effect; nearly all actives have a fitted effect of over 45% in size
#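 ATM-like activity read as KAP-1 phosphorylation via AlphaLISA donor/acceptor antibody pairs after lysis and 6 hr at 25C. Cells were ATM-null patient fibroblasts (F2112, hTERT), dosed 60 min, then exposed to the DSB inducer NCS for 30 min.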
# Numbers without * were called inactive; u = inconclusive; x = not tested or not shown; [ ] = dose if it differs, or a comment. A selection: hits, their analogues and other compounds. The true share with any hit is near 2.6%. Unless noted, calls come from the whole dose curve; as a rule, active = well fitted curve in the direction sought with a large enough effect; inconclusive = small, poorly fitted or top-dose-only effect, or another doubt; inactive = no such curve, though single readings can be large; an effect the other way counts as inactive or inconclusive.
SMILES,CCT chaperon mod,A549 viability,TCR act,Nrf2 block,Nrf2 activator,A-T KAP1 phos
CCc1cccc(-n2c(=O)c3cccnc3n2CC(=O)Nc2ccccc2C(=O)OC)c1,x,u,x,u,3%,x
CCC1C(=O)C(CC)C(c2ccccc2)NC1c1ccccc1 (stereo not given),-50*,1%,1%,5%,0%,12%
Cc1c(N/N=C(\C#N)C(=O)c2ccc(Cl)cc2)c(=O)n(-c2ccccc2)n1C,0,u,0%[46.1 µM],u,3%,x
COc1ccccc1N1CCN(S(=O)(=O)c2ccc(-c3ccc(=O)[nH]n3)o2)CC1,-4,7%,9%,1%,2%,-1%
COCCN(Cc1cc2cc3c(cc2nc1Cl)OCO3)C(=O)Nc1ccc(F)cc1,1,-5%,6%,13µM*,0%,7%
O=C(O)CSCC(=O)Nc1ccc(Cl)cc1C(F)(F)F,-5,1%,1%,-1%,0%,5%
CCN(CC(=O)Nc1ccc(NC(C)=O)cc1)C(=O)/C=C/c1c(C)nn(-c2ccc(F)cc2)c1C,-1,-4%,-1%,-13%,0%,5%
CC1CC(C)CN(S(=O)(=O)c2ccc(C(=O)Nc3nnc(-c4cccs4)o3)cc2)C1 (stereo not given),0,u,-2%,5µM*,-1%,-4%
O=C(CN1CCN(S(=O)(=O)c2ccc(Br)cc2)CC1)N/N=C/c1cc([N+](=O)[O-])ccc1Cl,1,1%,3%[46.1 µM],0%,13µM*,3%
COc1cccc(NC(=O)c2ccc(CN3CCc4ccccc4C3)cc2)c1,-3,0%,-5%,15µM*,8%,1%
O=S(=O)(NC1CCCC1)c1ccc(S(=O)(=O)N2CCc3ccccc32)cc1,-1,u,-1%[46.1 µM],15µM*,3%,-4%
O=C(Nc1cccc(S(=O)(=O)N2CCCCC2)c1)c1ccccc1NS(=O)(=O)c1ccc(F)cc1,0,-11%,1%[46.1 µM],u,0%,-11%
CN1c2ccsc2/C(=N/NC(=O)c2c(F)cccc2F)CS1(=O)=O,0,3%,2%,-6%,0%,0%
CCc1ccc(-c2cn(C3CCCCC3)c(=S)[nH]2)cc1,1,-11%,4%,u,2%,0%
C/C(=N\NC(=O)COc1ccccc1[N+](=O)[O-])c1cccs1,-4,1%,2%,u,8.9µM*,3%
N#C/C(=N\Nc1ccc(Cl)cc1)C(=O)c1ccccc1,2,16µM*,5%,15µM*,11%,5%
O=C(NNC(=O)c1ccc([N+](=O)[O-])o1)c1ccccc1,0,u,-7%,x,22µM*,16%
Cc1ccccc1S(=O)(=O)Nc1ncnc2ccccc12,0,-3%,7%,11%,8%,6%
CCOc1ccc(OCC)c(S(=O)(=O)n2cc(C)nc2CC)c1,0,9%,1%,22%,0%,12%
O=C(CCl)Nc1cc(SCC(O)CO)cc([N+](=O)[O-])c1 (stereo not given),-4,6.5µM*,-1%,4.6µM*,-2%[9.22 µM],2%
CC(=O)Nc1ccc(SCC(=O)Nc2ccc(Cl)cn2)cc1,1,-2%,8%,-2%,-1%,0%
Oc1ccc2ccccc2c1N=Nc1ccccc1F,-1,-7%,-4%,28%,3.5µM*,41%
CCOC(=O)CC(C)(C)/C(C)=N/Nc1ccc([N+](=O)[O-])cc1[N+](=O)[O-],0,u,-2%[46.1 µM],18µM*,6%,-2%
OCCC1CN(Cc2cc(F)ccc2-n2cccn2)CCN1C1CCCC1 (stereo not given),-30*,5%,4%,6%,0%,7%
COc1ccccc1-c1cc(NC(C)=O)c2ncc(-c3ccccc3)n2c1,-6,x,x,x,17%,x
SMILES,CCT chaperon mod,A549 viability,TCR act,Nrf2 block,Nrf2 activator,A-T KAP1 phos
CCOc1ccc(CCNC(=O)c2nc(-c3cccc(F)c3)n3c2CCCCC3)cc1OCC,x,u,x,21µM*,0%,x
Fc1ccccc1N1CCN(Cc2cc(-c3ccccc3)on2)CC1,-2,4%,0%,7%,0%,-4%
CC1(C)CC2CC(C)(CN2C(=O)c2ccc([N+](=O)[O-])cc2[N+](=O)[O-])C1 (stereo not given),0,6%,1%,8%,0%,0%
O=C(N/N=C/c1c[nH]c2ccccc12)c1cc(-c2ccc(-c3ccccc3)cc2)n[nH]1,-2,18µM*,3%,u,18%,-3%
COC(=O)c1c(-c2ccc(N(C)C)cc2)sc2ccc(OC)cc12,2,18%,4%,u,3%,25µM*
O=c1oc2c(-c3ccc([N+](=O)[O-])cc3)cc(O)cc2s1,1,7%,-5%,4%,22µM*,-3%
COc1cc(C)ccc1OCC(=O)OCC(=O)c1[nH]c(C)c(C(C)=O)c1C,-3,0%,6%,-3%,0%,2%
COc1ccc(OC)c(CCNc2nccn(-c3ccc(C)c(C)c3)c2=O)c1,x,-13%,x,-32%,6%,x
C(=N\Nc1nc2ccccc2[nH]1)/c1ccc2ncccc2c1,0,-7%,-20%,21µM*,7%,14%
CC1CC1c1ccc(/C=C(\C#N)C(=O)Nc2ccc(Cl)cc2)o1 (stereo not given),-3,-11%,-1%[46.1 µM],u,6.3µM*,-2%
Cn1nnnc1Sc1ncnc2scc(-c3cccc4ccccc34)c12,x,-21%,-5%,u,7.1µM*,16%
COc1ccccc1OCC(=O)Nc1ccc(S(=O)(=O)N2CCCC2)cc1,0,-3%,-9%,1%,1%,10%
Cc1ccc(-c2csc3nnc(SCC(=O)Nc4nsc(-c5ccccc5)n4)n23)cc1,0,1%[1.84 µM],x,21µM*,4%,x
Cc1noc(/C=C/N(C)C)c1S(=O)(=O)N1CCc2ccccc21,0,3%,1%,-3%,6%,25µM*
O=C1CC(C(=O)Nc2ccc(Cl)cc2)S/C(=N\N=C\c2ccco2)N1 (stereo not given),0,1%,-2%,-3%,u,-1%
C(=N\Nc1nc2ccccc2[nH]1)/c1ccccn1,0,u,3%,u,-4%,6%
Cc1[nH]n(-c2nc(-c3ccc(Cl)cc3)cs2)c(=O)c1N=Nc1ccc(O)cc1,0,15µM*,-1%,u,3%,10%
COc1ccc(-n2ncc3c2ncn2nc(-c4ccc(Cl)cc4Cl)nc32)cc1,x,-6%,x,14%,0%,x
CCOc1ccc(C(=O)NCC(=O)N2CCCC2)cc1,-2,22%,-7%,25%,3%,-6%
